Source: PubChem
NadD inh: inhibitors of Staphylococcus aureus NadD; AID 602399; purified NadD enzyme, colorimetric absorbance read-out; inhibition, % at 20 µM; hit rate 0.78% among 360,000; in the data active = inhibition above about 26%
PP1 inh: PP1-alpha (human) inhibition in PP5 counter-screen; AID 2235; purified PP1alpha, OMFP fluorescence; inhibition, % at 6.7 µM; P62136; hit rate 0.9% among 320,000;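 active = inhibition above the mean inhibition of all tested compounds plus 3 SD, computed separately for each screening campaign, cut at about 15% in these data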
Target sequence (P62136 whole entry, looked up): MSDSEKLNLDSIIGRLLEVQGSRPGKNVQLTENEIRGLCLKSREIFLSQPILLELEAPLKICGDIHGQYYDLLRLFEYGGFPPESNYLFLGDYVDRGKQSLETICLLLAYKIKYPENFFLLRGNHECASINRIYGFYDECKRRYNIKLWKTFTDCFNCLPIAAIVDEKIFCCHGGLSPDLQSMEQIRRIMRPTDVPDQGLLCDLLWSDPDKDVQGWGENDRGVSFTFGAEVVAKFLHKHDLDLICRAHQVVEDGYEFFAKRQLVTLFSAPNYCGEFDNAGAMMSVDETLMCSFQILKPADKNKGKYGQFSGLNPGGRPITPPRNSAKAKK
Rpn11 inh: Rpn11 (human) deubiquitinase inhibition | O00487 | human 26S proteasome, Ub4-pepOG fluorescence polarization; 20S core pre-blocked with epoxomicin | inhibition, % at 20 µM | hit rate 0.59% among 360,000 | AID 588493;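 active = inhibition at 20 µM, scaled to each plate's controls, above about 33%, limit read from the data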
Target sequence (O00487 whole entry, looked up): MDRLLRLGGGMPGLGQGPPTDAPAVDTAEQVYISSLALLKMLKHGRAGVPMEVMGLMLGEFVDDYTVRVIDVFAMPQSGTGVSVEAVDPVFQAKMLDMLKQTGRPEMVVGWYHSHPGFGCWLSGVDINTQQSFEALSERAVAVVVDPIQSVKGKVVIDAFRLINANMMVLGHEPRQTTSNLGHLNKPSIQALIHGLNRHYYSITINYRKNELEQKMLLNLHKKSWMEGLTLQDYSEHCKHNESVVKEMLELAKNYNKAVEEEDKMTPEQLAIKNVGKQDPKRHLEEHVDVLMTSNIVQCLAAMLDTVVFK
PP5 primary: PP5 (human) phosphatase inhibition | P53041 | purified PP5c, OMFP substrate fluorescence | inhibition, % at 6.7 µM | hit rate 0.18% among 320,000 | AID 1987;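 active = inhibition above the campaign's mean inhibition across all tested compounds plus 3 SD, cut at about 9.5% in these data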
PREPL inh: inhibitors of human prolyl oligopeptidase-like enzyme PREPL; Q4J6C6; recombinant PREPL, fluorescence polarization activity-based probe; inhibition, % at 5.96 µM; hit rate 0.68% among 320,000; AID 2751
PREPL confirm: confirmation of human PREPL enzyme inhibitors; shares compounds with PREPL inh; AID 2803; hit rate 67% among 2,000; inhibition, % at 5.96 µM; recombinant PREPL, fluorescence polarization activity probe
Of the large screens only hits and unclear results are named; the others gave an inactive call (follow-up assays come after a bar, where shown). Compounds with a hit are over-represented: about 2.4% of the library has one in this group of screens. Cut-off read from the data, not from the text of the source, unless noted: active = inhibition above about 43%; inactive = the rest.

COc1cc(OC)cc(C(=O)NN2CCOCC2)c1	none
COc1ccc2nc(C)cc(N/N=C/c3cccc(OC)c3O)c2c1	PREPL inh 64.1 | PREPL confirm 59.5
CC(=O)Nc1ccc(C(=O)N2CCCCC2c2cc(C(=O)NCc3ccc(F)cc3)no2)cc1 (centres undefined)	none (no result: PP1 inh, PP5 primary, PREPL inh)
CC(C)c1nnc(NC(=O)CCC(=O)N2CCN(c3ccc(Cl)cc3)CC2)s1	PREPL inh 43 | PREPL confirm inactive
CCC(=O)NC(c1cccs1)c1ccc2cccnc2c1O (centres undefined)	none
COC(=O)c1ccccc1-c1c2ccc(=N)cc-2oc2cc(N)ccc12	PREPL inh 151 | PREPL confirm 151
Cc1cccc(N=Cc2cc3c(cc2[N+](=O)[O-])OCO3)c1	none
O=C(c1ccc(-c2cc(O)c3ncccc3c2)cc1)N1CCNCC1	PREPL inh 55 (no result: PP1 inh, PP5 primary) | PREPL confirm 49
O=C(CCCN1CCN(c2ccccc2)CC1)c1ccc(F)cc1	none (no result: PP1 inh, PP5 primary, PREPL inh)
NC(=O)CSc1nc(O)cc(=O)n1-c1ccccc1	none
Cc1ncsc1C(=O)N1CCCC(CNS(=O)(=O)c2cccs2)C1 (centres undefined)	none
O=C(/C=C/Nc1ccc(Cc2ccc(N/C=C/C(=O)C(F)(F)F)cc2)cc1)C(F)(F)F	none
COc1ccc(NC(=O)c2cccc(N3C(=O)C4CCC(C)CC4C3=O)c2)c(OC)c1 (centres undefined)	none
Cc1cccn2c(=O)c3cc(C(=O)NCCc4ccccc4)c(=N)n(CCCn4ccnc4)c3nc12	PREPL inh 66 | PREPL confirm 58
CNc1ccc2ncc(-c3cccc(C(=O)N(C)C)c3)n2n1	none (no result: PP1 inh, PP5 primary, PREPL inh)
OCC1CCCCN1CCNCc1cn[nH]c1-c1cccc2ccccc12 (centres undefined)	PREPL inh 43.8 | PREPL confirm inactive
CCc1ccc(C2C(C#N)=C(N)SC(N)=C2C#N)cc1	none (not shown: Rpn11 inh)
COCc1c(C(=O)OCc2nnc(-c3ccc([N+](=O)[O-])cc3)o2)oc2ccccc12	PREPL inh 43 (no result: PP1 inh, PP5 primary) | PREPL confirm inactive
N#CC1=C(N)C(C#N)(C#N)C(c2cccnc2)C2CC(c3ccccc3)CC=C12 (centres undefined)	PREPL inh 44.1 | PREPL confirm inactive
N#Cc1ccc(CSc2nnc(-c3cccnc3)n2-c2ccccc2)cc1	PREPL inh 46.0 | PREPL confirm inactive
COc1ccccc1Nc1nc(-c2sc(NC(=O)C(C)(C)C)nc2C)cs1	none
CCO[C@H]1OC(C(=O)N2CCN(Cc3ccc4c(c3)OCO4)CC2)=C[C@@H](c2cn(C(C)=O)c3ccccc23)[C@@H]1CCCO	none
O=C(CC1Nc2ccccc2NC1=O)Nc1ccc2c(c1)OCO2 (centres undefined)	none
Cc1ccn2c(-c3csc(NCc4ccccc4)n3)c(C)nc2c1	PREPL inh 45.2 | PREPL confirm 44.5
CCO[C@H]1OC(C(=O)N2CCN(Cc3ccc4c(c3)OCO4)CC2)=C[C@@H](c2csc3ccccc23)[C@@H]1CCCO	PREPL inh 53.8 | PREPL confirm 46.0
COc1ccc(CCC(=O)OCC(=O)Nc2sccc2C(N)=O)cc1OC	PREPL inh 48.3 (no result: PP1 inh, PP5 primary) | PREPL confirm inactive
O=C(C1=C[C@@H](c2ccc3c(c2)OCO3)C[C@@H](OCCCCO)O1)N1CCN(Cc2ccc3c(c2)OCO3)CC1	PREPL inh 49.7 | PREPL confirm 48.9
Fc1cccc(Cl)c1CSc1ccc2nnc(-c3ccccn3)n2n1	none
COc1ccc2[nH]c(C)c(C(=O)CN3CCN(C/C=C/c4ccccc4)CC3)c2c1	PREPL inh 44 | PREPL confirm inactive
CC(C)NC(=O)c1cc(-c2cccs2)nc2ccccc12	none
O=C(NCCCn1ccnc1)C1CCN(S(=O)(=O)c2cc([N+](=O)[O-])ccc2Cl)CC1	PREPL inh 47.5 (no result: PP1 inh, PP5 primary) | PREPL confirm inactive
COc1cccc(S(=O)(=O)N2CCN(Cc3ccc4c(c3)OCO4)CC2)c1	none
COc1ccc(NC(=O)c2ccc(-c3ccc(-c4noc(C)n4)cc3C)cc2)cc1N1CCN(C)CC1	PREPL inh 75.7 | PREPL confirm 60.5
COCCCn1c(SCC(=O)N2CCOCC2)nc2ccccc2c1=O	none
O=C(Nc1nc2c(s1)CN(Cc1ccccc1)CC2)C1CCC1	none
O=C(c1ccc(-c2ccccc2)cc1)c1ccccc1C(=O)N1CCOCC1	PREPL inh 46 | PREPL confirm inactive
O=[N+]([O-])c1cccc(/C=N/Nc2nnc(-c3ccccc3)c(-c3ccccc3)n2)c1	none
COc1ccccc1N1CCN(C(=O)CCCN2C(=O)c3cccc4cccc(c34)C2=O)CC1	none
Cc1ccc2nc3c(cc(C(=O)NCCc4ccccc4)c(=N)n3CCCN3CCOCC3)c(=O)n2c1	PREPL inh 53 | PREPL confirm 56
Cc1ccc(Nc2nc(-c3c(C)nc4ncccn34)cs2)cc1	PREPL inh 51 | PREPL confirm 45
COc1ccc(N2CCN(c3nc4c(c(=O)n(C)c(=O)n4C)n3Cc3ccccc3)CC2)cc1	PREPL inh 50.2 | PREPL confirm 56.5
CCCCC1=CC2=C(c3ccco3)C(=O)C(C)(OC(=O)c3ccc(OC)cc3)C(=O)C2=CN1CCN1CCOCC1 (centres undefined)	PREPL inh 59.5 | PREPL confirm 46.5
O=C(c1cccnc1)N1CCN(Cc2ccc3ccccc3c2)CC1	PREPL inh 45 | PREPL confirm inactive
Cc1cc(O)ccc1N=Cc1c(C(F)(F)F)[nH][nH]c1=O	PREPL inh 70 | PREPL confirm inactive
COc1ccc([C@H]2C[C@H](n3cc(-c4ccc(F)cc4)nn3)[C@@H](O)CN2C(=O)C2CCCCC2)cc1	none (no result: PP1 inh, PP5 primary, PREPL inh)
Cc1ccc(N(CC(=O)NCC2CCCO2)C(=O)CCC(=O)Nc2nccs2)cc1 (centres undefined)	PREPL inh 43 | PREPL confirm inactive
COc1ccc(COC(=O)Nc2cc3c(C(F)(F)F)nn(C)c3s2)cc1	PREPL inh 45.2 | PREPL confirm inactive
COCCn1c(=NC(=O)/C=C/c2ccccc2Cl)sc2cc(NC(C)=O)ccc21	none
Cc1ccc(-n2[nH]c(C)c(C=Nc3ccc4[nH]c(=O)[nH]c4c3)c2=O)cc1C	PREPL inh 57.3 | PREPL confirm inactive
COc1ccc(-n2nc3c(N4CCC(C(=O)NCC(C)c5ccccc5)CC4)nnc(C)c3c2C)cc1 (centres undefined)	PREPL inh 49.7 | PREPL confirm inactive
CCc1ccccc1NC(=S)N(CCN1CCCCC1)Cc1ccco1	none
CC(C)N(c1ccccc1)c1ccc(NC(=O)COC(=O)CCN2C(=O)c3cccc([N+](=O)[O-])c3C2=O)cc1	PREPL inh 59 | PREPL confirm 60
CC(C)(C)c1cc(C(=O)N/N=C/c2ccc(-c3ccccc3[N+](=O)[O-])o2)n[nH]1	PREPL inh 50 | PREPL confirm inactive
